Test results: the supplement of paper PMC9262897, “Low-cost anti-mycobacterial drug discovery using engineered E. coli” (Nature Communications, 2022)
Structures can show the parent of a compound that is named as a salt. ± gives the standard deviation of the averaged measurements.

How the values were obtained:
Assay in all cases: growth (OD600 after 10 h); higher = more growth (less inhibition)
[1] = test system: E. coli TESEC Alr+ wild-type control; conditions: compound 0.1 mM; raw OD600 reference: median of DMSO wells 0.241, cell-free background 0.041
Method: (§1)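 TESEC Mtb Alr E. coli, or the Alr+ wild-type control, in 384-well plates with Prestwick library compounds at 0.1 mM and 1% DMSO, across arabinose induction levels of 1E3 to 1E7 nM. Growth is read as OD600 after 10 h at 37 °C in triplicate biological replicates.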

[2] = test system: E. coli TESEC Mtb Alr; conditions: compound 0.1 mM
Method: as §1

[3] = test system: E. coli TESEC Mtb Asd; conditions: compound 0.1 mM
Method: (§2)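 TESEC E. coli strains in which the native enzyme is deleted and replaced by arabinose-inducible Mtb Asd, DapB, CysH or TrpD, each grown in its selective medium. Strains were screened against the Prestwick library at 0.1 mM and 1% DMSO in 384-well format at low and high arabinose induction. Growth is read as OD600 after 10 h in triplicate.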

[4] = test system: E. coli TESEC Mtb DapB; conditions: compound 0.1 mM
Method: as §2

[5] = test system: E. coli TESEC Alr+ wild-type control; conditions: compound 0.1 mM; raw OD600 reference: median of DMSO wells 0.49, cell-free background 0.052
Method: (§3)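 TESEC Mtb Alr E. coli (ΔaraC ΔtolC ΔentC Δalr ΔdadX, arabinose-inducible Mtb Alr) or the Alr+ wild-type control strain, grown in defined M9-fructose medium without D-alanine in 96-well plates with Prestwick library compounds at 0.1 mM and 1% DMSO. Low Alr induction is 0.1 µM arabinose and high induction is 10 mM arabinose.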

[6] = test system: E. coli TESEC Mtb Alr; conditions: compound 0.1 mM; remark: listed apart in the source
Method: as §3

[7] = arabinose 1000 nM, raw OD600 reference: median of DMSO wells 0.294, cell-free background 0.041
[8] = arabinose 10000 nM, raw OD600 reference: median of DMSO wells 0.264, cell-free background 0.041
[9] = arabinose 100000 nM, raw OD600 reference: median of DMSO wells 0.201, cell-free background 0.041
[10] = arabinose 1000000 nM, raw OD600 reference: median of DMSO wells 0.193, cell-free background 0.041
[11] = arabinose 10000000 nM, raw OD600 reference: median of DMSO wells 0.146, cell-free background 0.041
[12] = arabinose induction (level): High, raw OD600 reference: median of DMSO wells 0.331, cell-free background 0.041
[13] = arabinose induction (level): Low, raw OD600 reference: median of DMSO wells 0.417, cell-free background 0.041
[14] = arabinose induction (level): High, raw OD600 reference: median of DMSO wells […], cell-free background 0.041
[15] = arabinose induction (level): Low, raw OD600 reference: median of DMSO wells 0.227, cell-free background 0.041
[16] = arabinose 100 nM, raw OD600 reference: median of DMSO wells 0.413, cell-free background 0.052
[17] = arabinose 10000000 nM, raw OD600 reference: median of DMSO wells […], cell-free background 0.052

| SMILES | growth [1] | growth [2, 7] | growth [2, 8] | growth [2, 9] | growth [2, 10] | growth [2, 11] | growth [3, 12] | growth [3, 13] | growth [4, 14] | growth [4, 15] | growth [5] | growth [6, 16] | growth [6, 17] |
| --- | --- | --- | --- | --- | --- | --- | --- | --- | --- | --- | --- | --- | --- |
| CC1(C)O[C@@H]2C[C@H]3[C@@H]4C[C@H](F)C5=CC(=O)CC[C@]5(C)[C@H]4[C@@H](O)C[C@]3(C)[C@]2(C(=O)CO)O1 [Flurandrenolide] | 0.223 ± 0.0092 | 0.289 ± 0.015 | 0.2518 ± 0.0025 | 0.174 ± 0.022 | 0.161 ± 0.01 | 0.131 ± 0.0031 | 0.282 ± 0.038 | 0.448 ± 0.035 | 0.216 ± 0.0087 | 0.239 ± 0.0036 | 0.417 ± 0.041 | 0.406 ± 0.01 | 0.338 ± 0.011 |
| CN(C(=O)CN(CCO)CC(=O)N(C)C(C)(C)Cc1ccccc1)C(C)(C)Cc1ccccc1 [Oxethazaine] | 0.0424 ± 0.0038 | 0.0404 ± 0.001 | 0.03963 ± 0.00015 | 0.0411 ± 0.00087 | 0.03937 ± 0.00015 | 0.0411 ± 0.0013 | 0.179 ± 0.014 | 0.25 ± 0.037 | 0.187 ± 0.031 | 0.202 ± 0.05 | 0.0484 ± 0.00076 | 0.165 ± 0.2 | 0.0514 ± 0.00058 |
| CC(=O)c1ccc(S(=O)(=O)NC(=O)NC2CCCCC2)cc1 [Acetohexamide] | 0.253 ± 0.0047 | 0.284 ± 0.0099 | 0.242 ± 0.0032 | 0.191 ± 0.024 | 0.162 ± 0.0024 | 0.156 ± 0.0038 | 0.268 ± 0.082 | 0.455 ± 0.029 | 0.19 ± 0.0083 | 0.232 ± 0.024 | 0.526 ± 0.01 | 0.405 ± 0.0044 | 0.316 ± 0.0099 |
| CC1=Nc2ccc(Cl)cc2S(=O)(=O)N1 [Diazoxide] | 0.244 ± 0.013 | 0.276 ± 0.018 | 0.271 ± 0.0032 | 0.209 ± 0.04 | 0.189 ± 0.01 | 0.146 ± 0.0083 | 0.369 ± 0.022 | 0.412 ± 0.032 | 0.199 ± 0.0067 | 0.245 ± 0.048 | 0.465 ± 0.041 | 0.4111 ± 0.0032 | 0.365 ± 0.034 |
| Brc1c(NC2=NCCN2)ccc2nccnc12 [Brimondine L-Tartrate] | 0.209 ± 0.0033 | 0.2878 ± 0.0023 | 0.26 ± 0.0099 | 0.187 ± 0.016 | 0.172 ± 0.011 | 0.152 ± 0.0034 | 0.271 ± 0.038 | 0.368 ± 0.061 | 0.19 ± 0.02 | 0.237 ± 0.033 | 0.46 ± 0.032 | 0.416 ± 0.015 | 0.343 ± 0.004 |
| CS(=O)(=O)OCCCCOS(C)(=O)=O [Busulfan] | 0.241 ± 0.017 | 0.287 ± 0.025 | 0.272 ± 0.0066 | 0.233 ± 0.026 | 0.184 ± 0.0057 | 0.139 ± 0.0018 | 0.378 ± 0.022 | 0.414 ± 0.036 | 0.209 ± 0.0074 | 0.286 ± 0.024 | 0.445 ± 0.033 | 0.4123 ± 0.004 | 0.362 ± 0.029 |
| CCc1ccc(CCOc2ccc(CC3SC(=O)NC3=O)cc2)nc1 (stereo not given) [Pioglitazone] | 0.225 ± 0.0024 | 0.268 ± 0.012 | 0.267 ± 0.0054 | 0.176 ± 0.0064 | 0.164 ± 0.002 | 0.15 ± 0.0092 | 0.292 ± 0.045 | 0.334 ± 0.04 | 0.191 ± 0.0045 | 0.191 ± 0.011 | 0.577 ± 0.076 | 0.426 ± 0.018 | 0.358 ± 0.023 |
| CC(C)(C)C(=O)OCOC(=O)[C@@H]1N2C(=O)[C@@H](NC(=O)[C@H](N)c3ccccc3)[C@H]2SC1(C)C [Pivampicillin] | 0.26 ± 0.0055 | 0.351 ± 0.0076 | 0.285 ± 0.011 | 0.298 ± 0.011 | 0.207 ± 0.02 | 0.203 ± 0.0048 | 0.376 ± 0.075 | 0.396 ± 0.018 | 0.216 ± 0.058 | 0.24 ± 0.024 | 0.555 ± 0.11 | 0.4 ± 0.012 | 0.379 ± 0.028 |
| CCN(CC)CCCC(C)Nc1ccnc2cc(Cl)ccc12 (stereo not given) [Chloroquine diphosphate] | 0.236 ± 0.0047 | 0.338 ± 0.0096 | 0.2486 ± 0.0011 | 0.235 ± 0.025 | 0.176 ± 0.0044 | 0.163 ± 0.0047 | 0.253 ± 0.047 | 0.246 ± 0.029 | 0.201 ± 0.026 | 0.226 ± 0.047 | 0.549 ± 0.065 | 0.412 ± 0.014 | 0.328 ± 0.02 |
| Cc1ccccc1N1C(=O)c2cc(S(N)(=O)=O)c(Cl)cc2NC1C (stereo not given) [Metolazone] | 0.214 ± 0.0042 | 0.226 ± 0.031 | 0.258 ± 0.0029 | 0.214 ± 0.0094 | 0.136 ± 0.004 | 0.1376 ± 0.00093 | 0.386 ± 0.049 | 0.422 ± 0.091 | 0.199 ± 0.038 | 0.254 ± 0.087 | 0.481 ± 0.062 | 0.4 ± 0.018 | 0.292 ± 0.011 |
| Cc1ccc(C(=O)c2ccc(CC(=O)O)n2C)cc1 [Tolmetin sodium salt dihydrate] | 0.234 ± 0.0061 | 0.281 ± 0.014 | 0.253 ± 0.0051 | 0.169 ± 0.011 | 0.184 ± 0.0077 | 0.1348 ± 0.00087 | 0.432 ± 0.032 | 0.3668 ± 0.0019 | 0.197 ± 0.024 | 0.223 ± 0.028 | 0.518 ± 0.05 | 0.387 ± 0.018 | 0.337 ± 0.0088 |
| O=C(O)c1ccccc1Nc1cccc(C(F)(F)F)c1 [Flufenamic acid] | 0.0528 ± 0.00081 | 0.05003 ± 0.00047 | 0.04063 ± 0.00038 | 0.0593 ± 0.0024 | 0.04467 ± 0.00032 | 0.05807 ± 0.00038 | 0.0691 ± 0.017 | 0.0784 ± 0.0046 | 0.117 ± 0.0058 | 0.181 ± 0.046 | 0.114 ± 0.0046 | 0.0904 ± 0.038 | 0.0543 ± 0.00078 |
| CCCCC(O)c1ccccc1 (stereo not given) [Fenipentol] | 0.242 ± 0.0077 | 0.295 ± 0.005 | 0.253 ± 0.0059 | 0.233 ± 0.035 | 0.178 ± 0.0054 | 0.149 ± 0.0015 | 0.346 ± 0.079 | 0.357 ± 0.036 | 0.227 ± 0.013 | 0.227 ± 0.025 | 0.542 ± 0.07 | 0.403 ± 0.0094 | 0.337 ± 0.017 |
| CN(C)C(=O)C(CCN1CCC(O)(c2ccc(Cl)cc2)CC1)(c1ccccc1)c1ccccc1 [Loperamide hydrochloride] | 0.0426 ± 0.00061 | 0.0401 ± 0.00042 | 0.0402 ± 0.00044 | 0.0412 ± 0.00047 | 0.0404 ± 0.0001 | 0.04237 ± 0.00015 | 0.0486 ± 0.00055 | 0.0487 ± 0.00055 | 0.0489 ± 0.00058 | 0.0571 ± 0.017 | 0.0784 ± 0.034 | 0.4189 ± 0.00099 | 0.0518 ± 0.00072 |
| COC(=O)C1=C(C)NC(C)=C(C(=O)OCC(C)C)C1c1ccccc1[N+](=O)[O-] (stereo not given) [Nisoldipine] | 0.0411 ± 0.00044 | 0.189 ± 0.022 | 0.1989 ± 0.0016 | 0.133 ± 0.0061 | 0.101 ± 0.011 | 0.112 ± 0.0029 | 0.0578 ± 0.0013 | 0.0593 ± 0.0039 | 0.122 ± 0.0061 | 0.114 ± 0.0044 | 0.433 ± 0.007 | 0.386 ± 0.0062 | 0.223 ± 0.012 |
